# PubChem BioAssay (EPA / NIEHS)
# “And” between values parts separate entries of the source, which are not always exact repeats. Equal entries are not always repeated. Records with an inconclusive call do not appear. A structure can be active in one record and inactive in another. The source made the active and inactive calls. How the source made its calls: active means hit-call score of the fitted dose curve at least 0.9, where 1 is the maximum; inconclusive means response in the unintended direction; inactive means score below 0.9.
# Tested on: zebrafish Estrogen Receptor (ER2b), gene 317733
# Experiment: ATG_zfER2b_XSP2: Attagene TRANS-FACTORIAL Multi-Species (XSP2) HepG2 Assay for zebrafish Estrogen Receptor (ER2b) (AID 2283823);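 further: fitted upward as reporter gain over DMSO so potency reflects activation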
# Protocol: ATG_XSP2_multi-species_TRANS is a cell-based, multiplexed assay created by modifying the existing Attagene TRANS-FACTORIAL system to include a panel of nuclear receptors from some or all the following species: human (Homo sapiens), mouse (Mus musculus), frog (Xenopus laevis), zebrafish (Danio rerio), chicken (Gallus gallus), and turtle (Chrysemys picta). The ECOTOX-FACTORIAL format uses HepG2, a human liver cell line, with measurements taken at 24 hours after chemical dosing in a 24-well plate. Xsp2 included 3 nM 6-alpha-fluorotestosterone and 1.5 nM norgestrel to stimulate the androgen receptor.ATG_zfER2b_XSP2 is one of 29 assay components measured or calculated from the ATG_XSP2_multi-species_TRANS assay. It is designed to make measurements of mRNA induction, a form of inducible reporter, as detected with fluorescence intensity signals by Reverse transcription polymerase chain reaction (RT-PCR) and Capillary electrophoresis technology.The assay endpoint ATG_zfER2b_XSP2 was analyzed in the positive analysis fitting direction relative to DMSO as the negative control and baseline of activity. Using a type of inducible reporter, measures of mRNA for gain-of-signal activity can be used to understand the reporter gene at the transcription factor-level as they relate to the gene ER. Furthermore, this assay endpoint can be referred to as a primary readout, because this assay has produced multiple assay endpoints where this one serves a reporter gene function. To generalize the intended target to other relatable targets, this assay endpoint is annotated to the nuclear receptor intended target family, where the subfamily is steroidal.
# Human liver HepG2 cells are transiently transfected with multiple reporter transcription units (MRTUs) in 6-well plates using FuGene 6 reagent (Roche; 3 ml FuGene/1 mg DNA). The MRTU constructs are regulated by a cis-regulating element (promoter). […] A major difference between the CIS and TRANS system is that in CIS activities of endogenous TFs are measured, whereas the TRANS assay evaluates changes in activities of exogenous, chimeric NR-Gal4 proteins. […] At the end of 24 hour incubation, total RNA was isolated using TriZol reagent (Invitrogen). The isolated RNA is then reverse-transcribed using oligo(dT) primer and Mo-MLV reverse transcriptase (Invitrogen) with DNAse I (Ambion) treatment for 30 min. The one-tenth of the produced cDNA was amplified by PCR using Taq DNA polymerase (Invitrogen) and two reporter sequence-specific primers. The PCR products were fluorescently labeled by primer extension with 6-arboxyfluorescein (6-FAM) 5'-labeled reporter sequence-specific primer (2 min at 95 C, 20 s at 68 C and 10 min at 72 C) and these products were digested with 5U of HpaI (New England Biolabs) for 2h at 37 C. The fragments were purified using Qiaquick PCR columns (Qiagen), analyzed on an ABI 3130xL genetic analyzer (Applied Biosystems) with peak positions identified by using a set of X-rhodamine (ROX)-labeled MapMarker1000 molecular weight standards (BioVentures). The raw capillary electrophoresis data was processed using Attagraph software (Attagene).
SMILES,AC50,outcome
CCC(=O)O[C@H]1CC[C@H]2[C@@H]3CCC4=CC(=O)CC[C@]4(C)[C@H]3CC[C@]12C,29.8 nM (active) and 27.2 nM (active),–
CC(C)(c1ccccc1)c1ccc(O)cc1,2.77 µM (active),–
C[C@]12CCC(=O)C=C1CC[C@@H]1[C@@H]2CC[C@]2(C)C(=O)CC[C@@H]12,58.9 nM (active) and 39.4 nM (active),–
CC(c1ccc(O)cc1)(c1ccc(O)cc1)c1ccc(O)cc1,0.688 µM (active),inactive
CC(C)(O)C(=O)Nc1ccc([N+](=O)[O-])c(C(F)(F)F)c1,36.1 µM (active),–
c1cc2ccc3cccc4ccc(c1)c2c34,100 µM (active) and 37.1 µM (active),–
Clc1ccc(C(c2ccccc2Cl)C(Cl)(Cl)Cl)cc1 (stereo not drawn),0.998 µM (active),–
CCOC(=O)C(O)(c1ccc(Cl)cc1)c1ccc(Cl)cc1,28.4 µM (active) and 17.1 µM (active),–
C[C@]12CCC(=O)C=C1CC[C@@H]1[C@@H]2CC[C@@]2(C)[C@H]1CC[C@]2(C)O,0.00834 µM (active),–
Cc1cc(-c2ccc(N)c(C)c2)ccc1N,34.9 µM (active) and 61.3 µM (active) and 39.7 µM (active),–
Oc1ccc(C(c2ccc(O)cc2)(C(F)(F)F)C(F)(F)F)cc1,139 nM (active) and 360 nM (active),–
ClC(Cl)=C(c1ccc(Cl)cc1)c1ccc(Cl)cc1,7.9 µM (active),–
